# In the library only some 21% were active in any assay of this set; here they are far more common.
# TDP1 cell noCPT: qHTS for Inhibitors of human tyrosyl-DNA phosphodiesterase 1 (TDP1): qHTS in cells in absence of CPT; DT40 Tdp1-/- hTDP1 cells, no CPT, ATP luminescence, 48 h; Potency, µM (highest dose often 46.2 µM), for the others: at the highest dose activity change, negative = growth inhibition, usual class: inhibitors; hit rate 15% among 420,000; note: potency is the fitted concentration of half-maximal effect; nearly all actives have a fitted effect of over 55% in size
#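 No-CPT arm: Tdp1-/-;hTDP1 DT40 cells (400/well) plus compounds, incubated ≥48 hr at 37 °C. Readout CellTiter-Glo luminescence.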
# VP16 counter: inhibits Gal4-VP16 luciferase reporter, ROR gamma counter-screen; Drosophila S2 Gal4-VP16 UAS-luciferase, luminescence, 20 h; Potency, µM (series often up to 53.6 µM), inactives show at the top dose activity, negative = inhibition, hits mostly inhibitors; hit rate 3.5% among 310,000;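 note: Gal4-VP16 expression switched on by copper sulfate through the metallothionein promoter; potency is the fitted concentration of half-maximal effect; nearly all actives have a fitted effect of over 50% in size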
# DT40 TDP1 CPT: DT40-hTDP1 cell growth loss with CPT; chicken DT40 Tdp1-/-;hTDP1 cells + 20 nM CPT, ATP luminescence, 48 h; Potency, µM (highest dose often 46.2 µM), for inactives: top-dose activity change, negative = growth inhibition, usual class: inhibitors; hit rate 12% among 420,000; note: potency is the fitted concentration of half-maximal effect; nearly all actives have a fitted effect of over 55% in size
#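 Chicken DT40 Tdp1-/- cells complemented with human TDP1, 400 cells/well, exposed to compounds plus 20 nM camptothecin for at least 48 h at 37 C; viability read as ATP content by CellTiter-Glo luminescence.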
# IL1B secr inh: inhibitors of inflammasome signaling (IL-1 beta secretion). THP-1 LPS/ATP IL-1B secretion, AlphaLISA, 16 h; stronger effect = lower value. activity change, % at 57.5 µM. hit rate 4.7% among 360,000; in the data active = activity change below about -50%; inconclusive = mostly about -30% to -49%
#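 Secreted IL-1B measured by AlphaLISA bead assay after 16 h compound exposure of THP-1 cells; compounds (final up to 57.5 uM) added 1 h before LPS (250 ng/mL) and ATP (1.25 mM) stimulation; lower signal means less secretion.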
# RORg inh: blocks mouse ROR gamma transcriptional activity. P51450. Drosophila S2 Gal4-RORgamma UAS-luciferase reporter, 20 h. Potency, µM (series often up to 53.6 µM), without a hit: at the highest dose activity change, negative = inhibition, most hits filed as inhibitors. hit rate 5.4% among 310,000. AID 2551; note: potency is the fitted concentration of half-maximal effect; nearly all actives have a fitted effect of over 60% in size
# Target sequence (P51450 whole entry, looked up, the tested form may be a part): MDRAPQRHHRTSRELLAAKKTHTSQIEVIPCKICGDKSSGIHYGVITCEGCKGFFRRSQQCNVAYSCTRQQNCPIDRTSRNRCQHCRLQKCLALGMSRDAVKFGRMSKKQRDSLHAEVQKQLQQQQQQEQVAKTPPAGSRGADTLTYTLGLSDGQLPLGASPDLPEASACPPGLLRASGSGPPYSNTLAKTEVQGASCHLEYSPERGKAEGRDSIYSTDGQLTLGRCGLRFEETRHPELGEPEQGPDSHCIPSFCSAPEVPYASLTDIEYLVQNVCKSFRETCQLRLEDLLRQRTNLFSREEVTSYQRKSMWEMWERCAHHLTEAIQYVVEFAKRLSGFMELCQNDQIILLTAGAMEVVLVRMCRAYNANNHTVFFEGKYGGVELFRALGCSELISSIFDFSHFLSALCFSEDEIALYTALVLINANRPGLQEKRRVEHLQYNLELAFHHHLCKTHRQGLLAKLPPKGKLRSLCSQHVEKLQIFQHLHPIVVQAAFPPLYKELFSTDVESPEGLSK
#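 Drosophila S2 cells stably expressing Gal4-DBD/mouse RORγ fusion under metallothionein promoter plus UAS-luciferase; compound 1 h, then 700 uM CuSO4 induction for 20 h at ambient temperature; inhibition read as reduced luminescence.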
# ELG1 DNA repair: ELG1-dependent DNA repair inhibition. HEK293T ELG1-luciferase reporter, luminescence, 16 h; DNA damage induced by 5-fluorouridine. Potency, µM (doses to about 46.1 µM), for the others: at the highest dose activity change, negative = inhibition, usual class: inhibitors. hit rate 2.3% among 330,000. AID 504467; note: potency is the fitted concentration of half-maximal effect; nearly all actives have a fitted effect of over 55% in size
#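 Luminescence from the luciferase reporter, measured 30 min after ONE-Glo reagent at room temperature, was the read-out. Beforehand, 2,000 cells per well were exposed for 16 hr at 37 °C to 5-fluorouridine together with compound or vehicle.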
# Numbers without * were called inactive; ? = inconclusive; nt = no result shown; [ ] = another dose, or the depositor's remark. Unless noted, calls come from the whole dose curve; as a rule, active = well fitted curve in the direction sought with a large enough effect; inconclusive = small, poorly fitted or top-dose-only effect, or another doubt; inactive = no such curve, though single readings can be large; an effect the other way counts as inactive or inconclusive. % is set by controls: 0 for no effect and ±100 for the full control effect.
SMILES,TDP1 cell noCPT,VP16 counter,DT40 TDP1 CPT,IL1B secr inh,RORg inh,ELG1 DNA repair
CC1C(=O)N(Cc2cn(CCC3OCCCO3)nn2)CCS(=O)(=O)N1Cc1ccc(-c2ccc(Cl)nc2)cc1 (stereo unspecified),?,nt,?,20,nt,nt
COc1ccc(N2C(=O)NC3CC2(C)Oc2ccc(Cl)cc23)cc1OC (stereo unspecified),?,-1%,23µM*,6,29%,-6%
CC(=O)c1sc2c(c1OC(=O)c1ccc(Cl)cc1)c(=O)n(-c1ccccc1)c(=S)n2-c1ccccc1,?,nt,?,6,nt,nt
COc1cc(/C=C/C(=O)OCC(=O)Nc2ccc3c(c2)OCCO3)ccc1O,16µM*,-6%,?,24,14%,?
O=C(Nc1nc(=O)n(C(=O)C2CC2)s1)c1ccccc1,23µM*,?,21µM*,?,-39%,-15%
O=S(=O)(Nc1ccccc1)c1ccc(Oc2ncc(C(F)(F)F)cc2Cl)cc1,?,?,15µM*,34,?,-16%
CC(Sc1nc2ccccc2c(=O)n1C)C(=O)Nc1ccc2c(c1)OCCO2 (stereo unspecified),4.1µM*,nt,8.2µM*,22,nt,-22%
COc1cc(C2C(C(=O)Nc3ccccc3C)=C(C)Nc3ncnn32)ccc1OCC(N)=O (stereo unspecified),-1%,nt,-7%,nt,nt,nt
Cc1ccc(CCNC(=O)c2ccc(CSCc3ccccc3C)o2)cc1,16µM*,nt,?,nt,nt,nt
COc1ccc(/C=N/Nc2ccc(C(=O)O)cc2)c(OC)c1OC,14%,-14%,-7%,46,-23%,?
O=C(NC(c1ccc(Cl)cc1)c1ccccn1)C1CCN(CCOc2ccc(Cl)cc2Cl)CC1 (stereo unspecified),18µM*,nt,?,-7,nt,nt
CCCCCCCCCCCCCCCCCCOC[C@@H](O)COP(=O)([O-])OCC[N+](C)(C)C,nt,2%,nt,nt,25%,nt
COc1ccc(OC)c(CCNC(=O)c2nc(-c3ccc(Cl)cc3)n3c2CCCCC3)c1,9.2µM*,nt,10µM*,nt,nt,nt
Cc1cc(C)cc(C(=O)NCC(=O)OCC(=O)c2cc(C)n(CC(F)(F)F)c2C)c1,-24%,5%,4%,18,25%,2%
CCOc1c(Br)cc(CNc2ccc(N3CCN(C(C)=O)CC3)cc2)cc1OC,?,?,16µM*,?,-18%,?
C=CCOc1c(Br)cc(/C=C2\SC(=Nc3ccccc3)NC2=O)cc1OC,21µM*,-29%,?,0,?,?
Cc1sc2nc(C(C)C)nc(SCC(=O)N3c4ccccc4CC3C)c2c1C (stereo unspecified),?,18µM*,?,25,8.9µM*,-20%
CCc1cnc2c(c1SC(C(C)=O)C(=O)N(C)C)c(=O)n(C)c(=O)n2C (stereo unspecified),?,nt,23µM*,nt,nt,nt
Cc1nc(NC2CCCCC2)c2nc(-c3ccccc3)n(CCN3CCCCC3)c2n1,nt,-10%,nt,nt,-4%,nt
C[C@H](N)C(=O)NCC(=O)N[C@H]1CSSC[C@@H](C(=O)O)NC(=O)[C@H](CO)NC(=O)[C@H]([C@@H](C)O)NC(=O)[C@H](Cc2ccccc2)NC(=O)[C@H]([C@@H](C)O)NC(=O)[C@H](CCCCN)NC(=O)[C@@H](Cc2c[nH]c3ccccc23)NC(=O)[C@H](Cc2ccccc2)NC(=O)[C@H](Cc2ccccc2)NC(=O)[C@H](CC(N)=O)NC(=O)[C@H](CCCCN)NC1=O,nt,-2%,nt,nt,3%,nt
COc1ccc(N2CCN(C(=O)C(C)(C)Oc3ccc(Cl)cc3)CC2)cc1,?,-16%,?,16,29%,-26%
Cc1ccc(NC(=O)Nc2cccnc2)cc1NC(=O)Nc1cccnc1,9.2µM*,-11%,13µM*,-4,-20%,8.2µM*
CC(=O)N[C@@H](CC(C)C)C(=O)N[C@@H](CCCNC(=N)N)C(=O)N[C@@H](Cc1cnc[nH]1)C(=O)N[C@@H](Cc1ccc(O)cc1)C(=O)N[C@@H](CC(C)C)C(=O)N[C@@H](CC(N)=O)C(=O)N[C@@H](CC(C)C)C(=O)N[C@@H](CC(C)C)C(=O)N[C@H](C(=O)N[C@@H](CCCNC(=N)N)C(=O)N[C@@H](CCC(N)=O)C(=O)N[C@@H](CCCNC(=N)N)C(=O)N[C@@H](Cc1ccc(O)cc1)C(N)=O)[C@@H](C)O,nt,4%,nt,nt,-13%,nt
COC(=O)c1c(SCC(=O)Nc2ccccc2OC)[nH]c2ccccc2c1=O,?,nt,23µM*,nt,nt,nt
O=C(Cn1cc(SCc2ccc(F)cc2)c2ccccc21)N1CCOCC1,16µM*,?,?,0,?,-1%
SMILES,TDP1 cell noCPT,VP16 counter,DT40 TDP1 CPT,IL1B secr inh,RORg inh,ELG1 DNA repair
CCOc1ccccc1N1CCN(C(=O)C2c3ccccc3Oc3ccccc32)CC1,23µM*,-7%,23µM*,-9,25%,0%
Cn1nc(N2CCN(S(=O)(=O)c3ccccc3)CC2)c(=O)n(C)c1=O,?,nt,?,-4,nt,-5%
CCCn1ncc(CN2CCC(C(=O)Nc3cccc(-c4cccc(F)c4)c3)CC2)c1C,?,-19%,15µM*,-76*,-15%,-28%
Cc1cc(N2CCCC2)nc2ccc(NC(=S)NCCCN3CCC(C)CC3)cc12,?,-10%,?,-140*,-12%,-25%
O=C(Nc1ncc(Cc2cccc(Cl)c2)s1)C1CCCO1 (stereo unspecified),-16%,9%,-22%,-21,?,?
Cc1cc(C)cc(NC(=O)CSCc2cc(=O)c3ccc(C)c(C)c3[nH]2)c1,-22%,nt,3%,nt,nt,nt
COCCCNC(=O)CSc1nc2cc(S(=O)(=O)N3CCCCC3)ccc2o1,-30%,nt,-15%,3,nt,15%
Cc1ccc(S(=O)(=O)N2C[C@H]3[C@H]4C(=O)N(c5ccccc5)C(=O)[C@H]4C[C@H](OC(=O)Nc4c(C)noc4C)[C@@]3(O)C2)cc1,?,nt,-27%,-22,nt,nt
COc1ccc(-c2cc(C(=O)Nc3c(Cl)cc(Cl)cc3Cl)c3ccccc3n2)cc1OC,?,-24%,?,20,-21%,-5%
CCCn1c(NC(=O)c2ccccc2)nc2ccccc21,?,1.8µM*,?,25,0.79µM*,2%
Cc1ccc(-n2nc(C(=O)N3CCCCC3C)c(=O)n(C)c2=O)cc1 (stereo unspecified),-7%,nt,-14%,nt,nt,nt
CCCOC(=O)c1cccc(Nc2nc(C(=O)OCC)nc3ccccc23)c1,13µM*,nt,16µM*,nt,nt,nt
CCCOc1ccc(-c2nnc(-c3ccncc3)o2)cc1,-17%,4%,-16%,26,10%,?
CCc1sc(NC(=O)c2cc3ccccc3oc2=O)nc1-c1cccs1,?,-1%,7%,-15,-4%,0%
CC(C)OCCCNC(=O)CCC(=O)NNc1nc2ccccc2c2nc(-c3ccccc3)nn12,?,?,-79%,-22,38%,?
COc1ccc(C2CC(c3ccccc3)=NN2C(=O)COC(=O)c2cc(S(=O)(=O)N3CCOCC3)ccc2F)cc1 (stereo unspecified),-28%,-2%,-16%,3,3%,?
